# Several values for one entry are separate records, joined by “and”; a condition that tells them apart may be missing. Equal values may be shown once. Activity calls are given as the source filed them.
# Assays:
# Albumin (Bos taurus) = Albumin (Bos taurus) (UniProt P02769); assay: compounds binding labelled BSA control protein – biochemical, small-molecule microarray, Alexa647 label, 635/667 nm fluorescence, artefact control for SMM control protein annotation, profiling panel (AID 1118); settings: BSA-A647 binding, fluorescence 635 nm, higher = more signal;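 further: score merges 667 nm emission intensity and signal-to-noise per printed compound spot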
# Albumin (Bos taurus), sequence (P02769 whole entry, looked up): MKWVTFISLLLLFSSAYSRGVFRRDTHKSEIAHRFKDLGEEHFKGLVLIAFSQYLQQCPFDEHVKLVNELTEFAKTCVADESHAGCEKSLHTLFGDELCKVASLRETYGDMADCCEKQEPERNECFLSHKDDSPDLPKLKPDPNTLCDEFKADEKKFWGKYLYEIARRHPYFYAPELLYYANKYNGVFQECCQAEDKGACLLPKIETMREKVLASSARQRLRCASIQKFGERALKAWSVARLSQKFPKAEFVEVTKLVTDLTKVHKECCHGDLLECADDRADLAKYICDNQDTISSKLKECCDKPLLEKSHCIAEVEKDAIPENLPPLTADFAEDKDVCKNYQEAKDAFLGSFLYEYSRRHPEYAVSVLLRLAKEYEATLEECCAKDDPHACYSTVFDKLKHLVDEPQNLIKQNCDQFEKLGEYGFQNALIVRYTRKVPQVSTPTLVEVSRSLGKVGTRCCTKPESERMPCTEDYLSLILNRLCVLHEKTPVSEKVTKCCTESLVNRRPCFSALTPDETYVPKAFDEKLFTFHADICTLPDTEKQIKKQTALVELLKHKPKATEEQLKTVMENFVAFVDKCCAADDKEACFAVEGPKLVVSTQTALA
# [1] = probe aXIP binding to arrayed compounds – biochemical, NeuroSMM set, 635/667 nm fluorescence, primary screen (AID 1119); settings: small-molecule microarray, higher = more signal, called active from +8 up or from −8 down;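 further: probe is the protein aXip251-270 applied at 1 µg/mL to compound-printed slides; binding of probe to printed compounds measured as 667 nm fluorescence plus signal to noise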
# [2] = probe aNOTCH3 binding on compound microarray – biochemical, small-molecule microarray, 635/667 nm fluorescence, primary screen (AID 1120); settings: higher = more signal;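 further: probe is a biotin-tagged antibody raised against NOTCH3 rather than NOTCH3 protein; score merges spot fluorescence near 667 nm with spot signal to noise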
# [3] = probe aNOTCH2 binding on compound microarray – biochemical, small-molecule microarray, 635/667 nm fluorescence, primary screen (AID 1121); settings: higher = more signal;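 further: score merges feature fluorescence read at 667 nm with its signal to noise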
# [4] = biological target: Carbonic anhydrase 2 (Homo sapiens) (UniProt P00918); assay: compounds binding carbonic anhydrase 2 – biochemical, small-molecule microarray, Alexa647-labelled CAII, profiling panel (AID 1122); settings: CAII-A647 binding fluorescence, higher = more signal
# [5] = COS7 lysate on small-molecule microarray, probe aHis, 635 nm (AID 1123); settings: COS7 cell lysate, fluorescence, higher = more signal;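 further: z-score combines 667nm fluorescence intensity with signal-to-noise per printed compound spot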
# [6] = probe aLAP1 signal on lysate-treated microarray – cell lysate, small-molecule microarray, COS7 lysate, primary screen (AID 1124); settings: probe aLAP1, fluorescence, higher = more signal;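 further: lysate comes from COS7 cells expressing LAP1 and is applied at 0.3 µg/mL; score merges spot fluorescence near 667 nm with signal-to-noise over triplicate slides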
# Sam68 (KHDRBS1) = assay: compounds binding KHDRBS1 protein – biochemical, small-molecule microarray, 635 nm fluorescence, primary screen (AID 1125); settings: higher = more signal;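 further: score merges 667 nm channel intensity with signal to noise over triplicate slides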
# [7] = test system: Chordin-like protein 2 (CHRDL2); assay: compounds binding chordin-like 2 – biochemical, small-molecule microarray, 635 nm fluorescence, primary screen (AID 1126); settings: fluorescence 635 nm, higher = more signal;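 further: printed compound slides probed with Chrdl2 protein at 4 µg/mL for 1 h at 4 C; score merges 667 nm emission intensity with signal to noise over three replicate slides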
# [8] = biological target: Concanavalin-A (Canavalia ensiformis) (UniProt P02866); assay: compounds binding concanavalin A lectin – biochemical, small-molecule microarray, Alexa647 label, 635 nm, artefact control for SMM control protein annotation, primary screen (AID 1127); settings: ConA-A647 binding fluorescence, higher = more signal;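 further: z combines 667 nm emission intensity with signal-to-noise across three replicate slides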
# Concanavalin-A (Canavalia ensiformis), sequence (P02866 whole entry, looked up): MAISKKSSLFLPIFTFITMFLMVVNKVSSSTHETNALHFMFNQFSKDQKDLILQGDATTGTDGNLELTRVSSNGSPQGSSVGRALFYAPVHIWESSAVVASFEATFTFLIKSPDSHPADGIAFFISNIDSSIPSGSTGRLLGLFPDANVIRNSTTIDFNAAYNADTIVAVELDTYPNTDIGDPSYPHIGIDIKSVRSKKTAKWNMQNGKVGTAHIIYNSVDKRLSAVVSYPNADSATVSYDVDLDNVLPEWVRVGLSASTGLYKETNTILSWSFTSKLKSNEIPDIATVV
# [9] = compounds binding Alexa647 anti-His antibody – biochemical, small-molecule microarray, 635 nm fluorescence, artefact control for SMM control protein annotation, primary screen (AID 1128); settings: higher = more signal;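 further: score merges feature fluorescence with signal-to-noise for each printed compound spot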
# [10] = test system: Human papillomavirus type 1a E7 protein (residues 1-88); assay: HPV1a E7 small-molecule binders, primary screen, biochemical, small-molecule microarray, residues 1-88, 635 nm (AID 1129); settings: small-molecule microarray binding, fluorescence 635 nm; higher = more signal
# [11] = biological target: Focal adhesion kinase 1 (Homo sapiens) (UniProt Q05397); assay: PTK2 protein binding on printed compound slides – biochemical, small-molecule microarray, 635/667 nm fluorescence, BSA, DTT, primary screen (AID 1130); settings: 635 nm fluorescence, higher = more signal;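 further: composite of spot emission at 667 nm and signal to noise over triplicate slides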
# Focal adhesion kinase 1 (Homo sapiens), sequence (Q05397 whole entry, looked up): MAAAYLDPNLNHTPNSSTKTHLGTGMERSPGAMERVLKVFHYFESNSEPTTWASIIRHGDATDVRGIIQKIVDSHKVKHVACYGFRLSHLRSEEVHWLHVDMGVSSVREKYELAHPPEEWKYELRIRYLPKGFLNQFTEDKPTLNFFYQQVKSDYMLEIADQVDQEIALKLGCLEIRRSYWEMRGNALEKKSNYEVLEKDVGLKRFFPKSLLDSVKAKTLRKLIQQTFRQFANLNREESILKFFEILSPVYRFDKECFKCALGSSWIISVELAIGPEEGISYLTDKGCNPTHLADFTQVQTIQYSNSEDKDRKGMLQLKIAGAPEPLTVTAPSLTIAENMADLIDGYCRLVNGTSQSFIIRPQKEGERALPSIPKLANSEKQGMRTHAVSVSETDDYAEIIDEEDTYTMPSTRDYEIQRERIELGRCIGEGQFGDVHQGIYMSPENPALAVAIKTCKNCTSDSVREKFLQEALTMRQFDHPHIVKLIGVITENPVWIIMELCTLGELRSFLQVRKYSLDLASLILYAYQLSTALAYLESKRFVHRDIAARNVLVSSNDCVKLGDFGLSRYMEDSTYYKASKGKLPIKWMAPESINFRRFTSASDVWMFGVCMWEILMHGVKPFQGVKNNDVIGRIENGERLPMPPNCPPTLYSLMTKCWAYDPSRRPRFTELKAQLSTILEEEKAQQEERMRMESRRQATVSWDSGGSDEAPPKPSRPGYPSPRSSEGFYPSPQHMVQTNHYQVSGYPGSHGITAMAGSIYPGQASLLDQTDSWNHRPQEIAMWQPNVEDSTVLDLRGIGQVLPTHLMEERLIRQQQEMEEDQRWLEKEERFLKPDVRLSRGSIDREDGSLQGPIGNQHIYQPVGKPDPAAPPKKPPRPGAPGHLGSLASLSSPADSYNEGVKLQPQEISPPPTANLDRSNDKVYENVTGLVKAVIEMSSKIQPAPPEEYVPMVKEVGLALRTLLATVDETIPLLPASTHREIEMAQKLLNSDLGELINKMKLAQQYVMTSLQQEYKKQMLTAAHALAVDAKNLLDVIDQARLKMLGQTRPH
# [12] = test system: Fibrinogen (Alexa647-labelled); assay: Alexa647-fibrinogen binding to printed small molecules – biochemical, small-molecule microarray, 635/667 nm fluorescence, artefact control for SMM control-protein annotation, profiling panel (AID 1131); settings: fibrinogen-A647 binding fluorescence, higher = more signal;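 further: z-score merges 667 nm fluorescence with per-spot signal-to-noise over triplicate slides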
# [13] = biological target: Follistatin (Homo sapiens) (UniProt P19883); assay: FST protein binding to printed compounds – biochemical, small-molecule microarray, 635/667 nm fluorescence, primary screen (AID 1132); settings: 635 nm fluorescence, higher = more signal
# Follistatin (Homo sapiens), sequence (P19883 whole entry, looked up): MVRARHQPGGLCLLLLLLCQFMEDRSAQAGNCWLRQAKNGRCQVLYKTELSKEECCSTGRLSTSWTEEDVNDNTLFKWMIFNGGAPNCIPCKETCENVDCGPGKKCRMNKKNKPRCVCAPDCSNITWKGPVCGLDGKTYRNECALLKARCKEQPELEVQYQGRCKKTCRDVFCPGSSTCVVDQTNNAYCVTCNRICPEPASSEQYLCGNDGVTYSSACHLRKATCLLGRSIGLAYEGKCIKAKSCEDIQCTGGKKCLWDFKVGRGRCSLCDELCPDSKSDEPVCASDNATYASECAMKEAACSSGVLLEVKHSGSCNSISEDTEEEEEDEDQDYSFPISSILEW
# [14] = biological target: Fibroblast growth factor 2 (Homo sapiens) (UniProt P09038); assay: basic fibroblast growth factor binding to printed compounds – biochemical, small-molecule microarray, 635/667 nm fluorescence, primary screen (AID 1133); settings: FGF2, fluorescence 635/667, higher = more signal
# Fibroblast growth factor 2 (Homo sapiens), sequence (P09038 whole entry, looked up): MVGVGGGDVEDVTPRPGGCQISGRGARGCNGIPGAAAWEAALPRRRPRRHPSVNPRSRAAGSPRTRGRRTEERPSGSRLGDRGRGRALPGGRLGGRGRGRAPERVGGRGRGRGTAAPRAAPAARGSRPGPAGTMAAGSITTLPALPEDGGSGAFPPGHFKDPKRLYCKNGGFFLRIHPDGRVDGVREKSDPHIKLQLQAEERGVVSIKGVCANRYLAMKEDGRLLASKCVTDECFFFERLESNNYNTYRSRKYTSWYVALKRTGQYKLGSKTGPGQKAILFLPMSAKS
# [15] = JC-1 mitochondrial potential readout, lung cancer cells – cell-based, A549, JC-1 fluorescence, basal, 24 h, 100 nL, profiling panel (AID 1138); settings: higher = more signal;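 further: A549 lung adenocarcinoma cells under basal conditions with no added stimulus; test concentration not given here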
# Lefty1 = Lefty1 protein binding to printed compounds – biochemical, small-molecule microarray, 635/667 nm fluorescence, primary screen (AID 1139); settings: fluorescence 635/667, higher = more signal
# [16] = test system: wheat germ agglutinin (Triticum aestivum), Alexa647-labelled; assay: Alexa647-WGA lectin binding to printed small molecules – biochemical, small-molecule microarray, 635/667 nm fluorescence, artefact control for SMM control-protein annotation, profiling panel (AID 1140); settings: WGA-A647 binding, 635 nm fluorescence, higher = more signal;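 further: score merges 667 nm feature emission with signal to noise over triplicate slides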
# [17] = biological target: Luciferin 4-monooxygenase (Photinus pyralis) (UniProt P08659); assay: inhibition of purified Photinus pyralis luciferase – biochemical, luminescence, purified enzyme, 2006 set, primary screen (AID 1141); settings: purified firefly luciferase, SteadyGlo luminescence, 30 min; higher = more signal, called active from +8 up or from −8 down;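 further: cell-free assay with purified firefly luciferase at 100 ng per well in PBS; test concentration not given here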
# Luciferin 4-monooxygenase (Photinus pyralis), sequence (P08659 whole entry, looked up): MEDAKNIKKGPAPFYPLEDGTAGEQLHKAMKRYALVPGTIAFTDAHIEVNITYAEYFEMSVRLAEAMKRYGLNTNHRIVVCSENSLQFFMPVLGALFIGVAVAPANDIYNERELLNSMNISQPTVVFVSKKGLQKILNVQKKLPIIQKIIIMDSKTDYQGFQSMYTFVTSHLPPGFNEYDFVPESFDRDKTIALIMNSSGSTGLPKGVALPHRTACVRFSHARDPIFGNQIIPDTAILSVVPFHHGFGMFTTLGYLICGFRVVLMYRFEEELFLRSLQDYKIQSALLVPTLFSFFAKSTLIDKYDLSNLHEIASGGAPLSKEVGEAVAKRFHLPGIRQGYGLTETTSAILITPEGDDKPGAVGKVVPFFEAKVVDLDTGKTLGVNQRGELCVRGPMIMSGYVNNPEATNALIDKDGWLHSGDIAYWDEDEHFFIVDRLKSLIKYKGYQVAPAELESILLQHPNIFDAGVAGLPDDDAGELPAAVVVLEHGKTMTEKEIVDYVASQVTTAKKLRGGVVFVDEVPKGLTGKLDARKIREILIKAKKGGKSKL
structure (smiles),measurement,setting,value
C=CCN(C(=O)C(c1cccs1)N(CCOCCO)C(=O)/C=C\C(=O)O)c1ccc(OC)cc1 (stereo not given),composite z-score,Albumin (Bos taurus),-0.625 and -1.25
same,composite Z-score,[1],0.347 (inactive) and -0.659 (inactive)
same,composite z-score,[2],-0.212 and -0.312
same,composite z-score,[3],-0.14 and -0.126
same,composite z-score,[4],-0.655 and -0.65
same,composite z-score,[5],-0.718 and -1.36
same,composite z-score,[6],0.164 and -0.531
same,composite z-score,Sam68 (KHDRBS1),-1.75 and -1.35
same,composite z-score,[7],-0.166 and -3.29
same,composite z-score,[8],-0.337 and -2.28
same,composite z-score,[9],-0.542 and -1.89
same,composite z-score,[10],-0.923 and -1.57
same,composite z-score,[11],-0.303 and -0.67
same,composite z-score,[12],-0.627 and -1.54
same,composite z-score,[13],-0.745 and -1.07
same,composite z-score,[14],-0.993 and -1.6
same,z-score,[15],0.13 and 1
same,composite z-score,Lefty1,-0.208 and -1.45
same,composite z-score,[16],-0.628 and -2.28
same,z-score,[17],0.286 (inactive) and -2.02 (inactive)
CO[C@@H]1C=CCC(=O)N2CCC[C@H]2C(=O)OC[C@H](C)C(=O)OC[C@H]1C,composite z-score,Albumin (Bos taurus),0.987
same,composite Z-score,[1],0.392 (inactive)
same,composite z-score,[2],-0.0077
same,composite z-score,[3],0.012
same,composite z-score,[4],0.403
same,composite z-score,[5],-0.555
same,composite z-score,[6],-0.795
same,composite z-score,Sam68 (KHDRBS1),0.216
same,composite z-score,[7],1.01
same,composite z-score,[8],-0.607
same,composite z-score,[9],0.761
same,composite z-score,[10],-0.624
same,composite z-score,[11],0.0548
same,composite z-score,[12],-1.04
same,composite z-score,[13],1.23
same,composite z-score,[14],0.109
same,z-score,[15],1.54
same,composite z-score,Lefty1,0.864
same,composite z-score,[16],0.508
same,z-score,[17],-1.87 (inactive)
COC(=O)[C@@]1(Cc2ccc(F)cc2)[C@H]2c3cc(C(=O)N4CCCC4)n(Cc4c(CO)[nH]cc(C)c4=O)c3C[C@H]2CN1C(=O)c1ccccc1,composite z-score,Albumin (Bos taurus),1.07 and 0.247
same,composite Z-score,[1],0.418 (inactive) and 0.724 (inactive)
same,composite z-score,[2],1.28 and 0.355
same,composite z-score,[3],0.908 and 0.11
same,composite z-score,[4],0.439 and 0.769
same,composite z-score,[5],2.88 and 2.95
same,composite z-score,[6],0.614 and 0.478
same,composite z-score,Sam68 (KHDRBS1),-0.201 and 0.623
same,composite z-score,[7],-0.114 and -0.367
same,composite z-score,[8],0.196 and 0.0402
same,composite z-score,[9],2.37 and 2.39
same,composite z-score,[10],0.709 and 1.18
same,composite z-score,[11],1.1 and 1.41
same,composite z-score,[12],1.01 and -0.216
same,composite z-score,[13],0.529 and 0.121
same,composite z-score,[14],-0.351 and -0.789
same,z-score,[15],0.395 and 0.404
same,composite z-score,Lefty1,-0.212 and -1.02
same,composite z-score,[16],1.16 and 0.234
same,z-score,[17],2.01 (inactive) and 1.01 (inactive)
C=CCN(C(=O)C1N(CCOCCO)C(=O)C2C(C(=O)O)C3C=CC21O3)c1ccc(OC)cc1 (stereo not given),composite z-score,Albumin (Bos taurus),-0.0638 and -1.17
same,composite Z-score,[1],-0.598 (inactive) and -0.613 (inactive)
same,composite z-score,[2],-0.421 and -0.459
same,composite z-score,[3],-0.211 and -0.143
same,composite z-score,[4],0.797 and 0.959
same,composite z-score,[5],-0.39 and 0.89
same,composite z-score,[6],1.39 and 0.112
same,composite z-score,Sam68 (KHDRBS1),-1.5 and -2.25
same,composite z-score,[7],-2.17 and -3.32
same,composite z-score,[8],-2.82 and -1.96
same,composite z-score,[9],-0.576 and -1.3
same,composite z-score,[10],-1.57 and -1.78
same,composite z-score,[11],0.748 and -0.878
same,composite z-score,[12],-1.13 and -2.1
same,composite z-score,[13],-2.1 and -2.52
same,composite z-score,[14],-0.792 and -1.54
same,z-score,[15],0.154 and 0.454
same,composite z-score,Lefty1,-2.56 and -2.64
same,composite z-score,[16],-0.937 and -1.41
same,z-score,[17],-0.505 (inactive) and -0.392 (inactive)
C=CCN(CCCC)C(=O)C(c1cccs1)N(CCOCCO)C(=O)/C=C\C(=O)O (stereo not given),composite z-score,Albumin (Bos taurus),-0.717 and 0.789
same,composite Z-score,[1],-0.67 (inactive) and -0.0169 (inactive)
same,composite z-score,[2],-0.362 and -0.189
same,composite z-score,[3],-0.14 and -0.115
same,composite z-score,[4],0.916 and 0.734
same,composite z-score,[5],0.0303 and 1.6
same,composite z-score,[6],-0.672 and 0.9
same,composite z-score,Sam68 (KHDRBS1),-1.2 and -0.24
same,composite z-score,[7],-1.6 and -0.769
same,composite z-score,[8],-2.03 and -0.878
same,composite z-score,[9],-0.542 and 1.17
same,composite z-score,[10],-1.01 and 0.222
same,composite z-score,[11],-0.552 and 0.468
same,composite z-score,[12],-2.44 and -1.32
same,composite z-score,[13],-1.31 and -0.249
same,composite z-score,[14],-1.01 and -0.379
same,z-score,[15],0.0562 and 0.567
same,composite z-score,Lefty1,-0.727 and -0.409
same,composite z-score,[16],-0.667 and -0.193
same,z-score,[17],-0.417 (inactive) and -0.714 (inactive)
CC(C)[Si]1(C(C)C)OCc2cc(C3CC3)nc(CCc3ccccc3)c21,composite z-score,Albumin (Bos taurus),-0.367 and -0.0511
same,composite Z-score,[1],-0.145 (inactive) and -0.387 (inactive)
same,composite z-score,[2],-0.0716 and -0.135
same,composite z-score,[3],-0.155 and -0.176
same,composite z-score,[4],-0.344 and 0.027
same,composite z-score,[5],-0.416 and 0.368
same,composite z-score,[6],-0.0371 and -0.455
same,composite z-score,Sam68 (KHDRBS1),-0.636 and 0.47
same,composite z-score,[7],0.32 and 0.195
same,composite z-score,[8],0.211 and 0.513
same,composite z-score,[9],-0.363 and -0.0162
same,composite z-score,[10],-0.868 and 0.316
same,composite z-score,[11],-0.177 and -0.249
same,composite z-score,[12],-0.582 and 0.111
same,composite z-score,[13],0.0259 and 0.303
same,composite z-score,[14],-0.329 and 0.0149
same,z-score,[15],-0.323 and -1.45
same,composite z-score,Lefty1,-0.237 and 0.22
same,composite z-score,[16],-0.269 and 0.0131
same,z-score,[17],-0.324 (inactive) and 0.744 (inactive)

# — PubChem BioAssay
